Our source for the growth values is PubChem BioAssay (NCI).

Compounds without any hit were thinned out: in the full panel of roughly 83,000, 20% have a hit.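 Percent growth is the endpoint: 0 to 100 indicates growth inhibition (40 means 60% inhibition), 0 means no net growth, and negative values indicate cell death.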 A number with no mark means an inactive call. Activity calls are given as the source filed them. How the source made its calls: active means growth percent below 10; inactive means the rest.

The subject of the assay is HL-60(TB) leukemia. Nature of the assay: NCI-60 one-dose screen, 48 h (100 = growth as untreated, 0 = no growth, -100 = all killed). The note with it: 10 µM unless noted.
For the compound `O=C(c1ccc(O)cc1)C1[C@H](c2ccccc2Br)[C@@H](c2ccccc2)NC12C(=O)Nc1ccc(Br)cc12` (stereo not given in full), the growth is 33.6%.
Regarding `N#Cc1c(-c2ccccc2Cl)cc(-c2c[nH]c3ccccc23)[nH]c1=O`, the growth is 68.4%.
The same measure for `CC[C@]12C=CCN3CC[C@]4(C(=C(C(=O)OC)C1)Nc1cc(OC)c([C@@H]5[C@H]6O[C@H]6[C@@]6(CC)CC(C(=O)OC)=C7Nc8cc(O)ccc8[C@@]78CCN5[C@@H]68)cc14)[C@@H]32`: -44.4% (active); for `CN1C(=O)/C(=C/c2ccco2)S/C1=N/c1nccs1`: 102%.
For the compound `Cc1cc(=O)oc2cc(OCCOc3ccc(/C=C/C(=O)Nc4ccccc4N)cc3)ccc12`, the growth was 0.0457% (active).
As for `N/C(=N\c1nc2ccccc2s1)NC(=O)Nc1ccccc1Br`, the growth is -28.5% (active).
As to `CC12CC[C@@H]3[C@]4(C)COC(c5c(F)cccc5F)O[C@@H]4CC[C@@]3(C)[C@@H]1CC(C1=CCOC1=O)O2` (stereo not given in full), the growth was 60.3%.
On to `CN(C)CCOc1ccc(C(=O)C2[C@H](c3ccc(Cl)cc3)[C@@H](c3ccccc3)NC23C(=O)Nc2ccc(Br)cc23)cc1` (stereo not given in full), for which the growth was -60.6% (active).
As to `COc1cc(/C=C/C(=O)c2ccc(C(F)(F)F)cc2)ccc1Oc1nc(Nc2ccc(F)cc2)nc(N(C)C)n1`, the growth was 80%.
Consider `COc1ccc(-c2ccnc(SCc3cc4ccccc4[nH]c3=O)n2)cc1OC`, for which the growth is 87%.
Turning to `CCOC(=O)C1NN(c2ccc(S(N)(=O)=O)cc2)c2nc3nc(-c4cccs4)cc(-c4cccs4)c3c(=O)n21` (stereo not given), the growth was 96.2%.
The same measure for `O=C(Nc1ccc(S(=O)(=O)N2CCCCC2)cc1)C(Cl)Cl`: 120%; for `CCCCNC(=S)Nc1ccc(OCc2nc3ccccc3[nH]2)cc1`: 31.7%.
In the case of `Cc1ccc(Cl)cc1NC(=O)Nc1nc2ccc([N+](=O)[O-])cc2s1`, the growth is 1.69% (active).
Regarding `CC(C)c1sc(NC(=O)c2cc(NC(=O)c3cc(NC(=O)c4cscn4)cn3C)cn2C)nc1C(=O)NCCCN(C)C`, the growth was -22.6% (active).
The same measure for `COc1ccccc1[C@H]1C(C(=O)c2ccc(Cl)cc2)C2(N[C@@H]1c1ccccc1)C(=O)Nc1ccccc12` (stereo not given in full): -29.6% (active).
Turning to `C=C1CC[C@@H]2[C@]3(C)COC(c4cn[nH]c4-c4cccc(Br)c4)O[C@@H]3CC[C@@]2(C)[C@@H]1C/C=C1/C(=O)OCC1O` (stereo not given in full), the growth was -16.3% (active).
As to `O=C(Cc1c(-c2cccc([N+](=O)[O-])c2)n(-c2ncnc3c2c(-c2ccccc2)c(-c2ccccc2)n3Cc2ccccc2)[nH]c1=O)c1ccc(Cl)c(Cl)c1`, the growth was 11.6%.
Regarding `C=C1CCC2C3(C)COC(c4ccc(F)cc4)OC3CCC2(C)C1CC(O)C1=CCOC1=O` (stereo not given), the growth is 35.9%.
The value for `COc1cccc(/C=N/NC(=O)c2ccc3nc(-c4ccc(Cl)cc4)[nH]c3c2)c1O` was -43.4% (active).
With `Cc1noc2c(Cc3ccccc3)nn(CC(=O)N/N=C/c3ccc(Br)cc3)c(=O)c12`, the growth is 100%.
The same measure for `OC(c1ccccc1)(c1ccccc1)C1CCN(c2ccc3nnc(Cl)n3n2)CC1`: -33.6% (active); for `C=C1CC[C@@H]2[C@]3(C)COC(c4cn[nH]c4-c4cccc(Cl)c4)O[C@@H]3CC[C@@]2(C)[C@@H]1C/C=C1/C(=O)OCC1O` (stereo not given in full): -15.1% (active).
Take `CCC(C)(C)c1ccc(OCCCCCCN2CCN(c3ccncc3)CC2)cc1`: the growth is -62.2% (active).
The same measure for `COc1ccc(C2=NN(c3ccccc3)C(c3ccc(OC)c(OCc4ccccc4)c3)C2)cc1OC` (stereo not given): 100%.
In the case of `O=C(CSc1nnc(-c2c[nH]c3ccccc23)n1-c1ccccc1)c1ccc(Cl)cc1`, the growth is 88.9%.
Consider `Cc1cc(C(NC(=O)CCCCCNc2cccc3c2C(=O)N(C2CCC(=O)CC2=O)C3=O)c2cccc(N(C)C)c2)c(O)c2ncccc12` (stereo not given), for which the growth was -15.3% (active).
On to `Nc1nc(-c2ccccc2)cs1`, for which the growth was 18.9%.
`Cc1cc(=O)oc2cc(OCCCCOc3ccc(/C=C/C(=O)Nc4ccccc4N)cc3)ccc12`: the growth was 0.47% (active).
As to `CCN1CCN(Cc2ccc(C(=O)Nc3cccc(Nc4ccc5c(OC)cccc5n4)c3)cc2C(F)(F)F)CC1`, the growth was -57.1% (active).
In the case of `CN(C)CCCc1ccc(Nc2cnn(C)c(=O)c2Cl)cc1`, the growth was 81%.
The same measure for `CCc1ccccc1-c1nc(CN[C@@H]2C[C@@H]3C[C@H]([C@H]2C)C3(C)C)c(C)o1`: -35.9% (active).
As for `COc1cc(NC(=O)CSc2nnc(-c3ccc(-c4nc5ccc(Cl)cc5[nH]4)cc3)o2)cc(OC)c1OC`, the growth is 8.77% (active).
For `O=c1c2ccccc2nc(-c2ccccc2)n1/N=C/c1ccc2ccccc2c1`, the growth was 35.7%.
The same measure for `CCCSc1nc(Nc2ccc(S(N)(=O)=O)cc2)c(C#N)c(-c2cc(OC)c(OC)c(OC)c2)n1`: -40.3% (active); for `C=C1CC[C@@H]2[C@]3(C)COC(c4ccccc4)O[C@@H]3CC[C@@]2(C)[C@@H]1C/C=C1/C(=O)OCC1OC(C)=O` (stereo not given in full): -52.4% (active); for `O=C1CC(Sc2n[nH]c(-c3ccncc3)n2)C(=O)N1c1ccc(Br)cc1` (stereo not given): 101%.
Take `O=C1CCC(N2Cc3c(NCc4ccc(-c5ccccc5)cc4)cccc3C2=O)C(=O)N1` (stereo not given): the growth was 10.7%.
The same measure for `N#C/C(=C/c1ccc([N+](=O)[O-])cc1)c1nnc(NC(=O)c2ccc(-n3c(=O)[nH]c4ccccc4c3=O)cc2)s1`: 99.3%; for `Fc1ccc(Nc2nnc(-c3c[nH]c4ccccc34)o2)cc1`: 44.8%.
